Results on 21 compounds are retold here after PubChem BioAssay (EPA / NIEHS).

“And” between values parts separate entries of the source, which are not always exact repeats. Equal entries are not always repeated. Inconclusive results are not listed. Some structures have more than one record in an assay (separate samples or runs), and their calls can disagree. The source made the active and inactive calls. Rule for the calls: active = hit-call score of the fitted dose curve at least 0.9, where 1 is the maximum; inconclusive = response in the unintended direction; inactive = score below 0.9.

For the test, the target named is Peroxisome proliferator-activated receptor gamma (Homo sapiens) (UniProt P37231). In words: NVS_NR_hPPARg: NovaScreen (NVS) Nuclear Receptor Binding Assay for human Peroxisome Proliferator-activated Receptor gamma (PPARg) (AID 2283370). As for the experimental part: NVS_NR_hPPARg is a biochemical, single-readout assay that uses extracted gene-proteins in a cell-free assay. Measurements were taken 2 hours after chemical dosing in a 384-well plate.NVS_NR_hPPARg is one of one assay component(s) measured or calculated from the NVS_NR_hPPARg assay. It is designed to make measurements of fluorescent polarization, a form of binding reporter, as detected with fluorescence polarization signals by Fluorescence Polarization technology.Data from the assay component NVS_NR_hPPARg was analyzed into 1 assay endpoint. This assay endpoint, NVS_NR_hPPARg, was analyzed in the positive analysis fitting direction relative to DMSO as the negative control and baseline of activity. Using a type of binding reporter, loss-of-signal activity can be used to understand changes in the binding as they relate to the gene PPARG. Furthermore, this assay endpoint can be referred to as a primary readout, because the performed assay has only produced 1 assay endpoint. To generalize the intended target to other relatable targets, this assay endpoint is annotated to the nuclear receptor intended target family, where the subfamily is non-steroidal.
Chain of Peroxisome proliferator-activated receptor gamma (Homo sapiens) (P37231 whole entry, looked up): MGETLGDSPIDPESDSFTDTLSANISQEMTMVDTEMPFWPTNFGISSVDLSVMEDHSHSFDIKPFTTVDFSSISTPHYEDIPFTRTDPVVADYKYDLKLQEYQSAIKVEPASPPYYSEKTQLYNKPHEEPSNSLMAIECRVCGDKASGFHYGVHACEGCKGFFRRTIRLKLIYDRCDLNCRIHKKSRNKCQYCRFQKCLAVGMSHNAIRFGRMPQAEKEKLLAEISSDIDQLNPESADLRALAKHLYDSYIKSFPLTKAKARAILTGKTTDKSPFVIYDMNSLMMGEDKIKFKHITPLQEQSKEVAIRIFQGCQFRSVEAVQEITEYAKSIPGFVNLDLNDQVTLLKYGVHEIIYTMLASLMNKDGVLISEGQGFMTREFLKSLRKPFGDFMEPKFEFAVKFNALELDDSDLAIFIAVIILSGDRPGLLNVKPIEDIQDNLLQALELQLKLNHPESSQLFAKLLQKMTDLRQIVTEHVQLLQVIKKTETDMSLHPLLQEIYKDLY
Binding assays used specific radioligands (tritiated, iodinated) with non-radioactive competitive displacement ligands in agonist or antagonist protocols (as indicated) and various reference compounds and inhibitors to titrate specific binding to receptors and transporters. Most enzyme assays (CYPs, kinases, phosphatases, proteases, HDACs) used recombinant protein and specific substrates (fluorescence mostly, some colorimetric and radioactive) and inhibitors, followed by a biochemical separation of substrate and product. All assays for the biochemical HTS were initially run in duplicate at a single concentration (10 uM for CYP450 assays and 25 uM for all others). […] Each assay was run with positive and negative controls, and concurrent controls on every plate. The follow-up (secondary) screen tested active chemical-pairs in concentration series, as well as a few additional assays not tested in the primary screen, some selected negative inactives, and several cases re-run in the concentration series for confirmatory purposes.
With `Oc1ccc(Cl)cc1Cc1ccccc1`, the result was inactive.

Usually AC50 stands for the concentration giving half of the maximal activity seen. As to `N#Cc1c(Cl)c(Cl)c(Cl)c(C#N)c1Cl`, the half-maximal activity concentration (AC50) was 0.495 µM (active).

In the case of `O=[N+]([O-])c1c(Cl)c(Cl)c(Cl)c(Cl)c1Cl`, the AC50 was 38.1 µM (active).

Regarding `CC(C)(C)C(O)/C(=C\c1ccc(Cl)cc1Cl)n1cncn1` (configuration not stated), the compound was called inactive.

For `COc1nn(CSP(=S)(OC)OC)c(=O)s1`, the call was inactive.

Turning to `COC(=O)c1ccccc1CS(=O)(=O)NC(=O)Nc1nc(OC)cc(OC)n1`, the compound was classed as inactive.

Regarding `CCCN(CCOc1c(Cl)cc(Cl)cc1Cl)C(=O)n1ccnc1`, the compound was classed as inactive.

Turning to `O=C(O)CCCOc1ccc(Cl)cc1Cl`, the outcome was inactive.

For the compound `CCC(C)Nc1c([N+](=O)[O-])cc(C(C)(C)C)cc1[N+](=O)[O-]` (configuration not stated), the compound was called inactive.

For `CC[C@H](C)[C@H]1O[C@]2(C=C[C@@H]1C)C[C@@H]1C[C@@H](C/C=C(\C)[C@@H](O[C@H]3C[C@H](OC)[C@@H](O[C@H]4C[C@H](OC)[C@@H](O)[C@H](C)O4)[C@H](C)O3)[C@@H](C)/C=C/C=C3\CO[C@@H]4[C@H](O)C(C)=C[C@@H](C(=O)O1)[C@]34O)O2` (tested in a mixture with another compound), the compound was called inactive.

In the case of `CNC(=O)CSP(=S)(OC)OC`, the compound was called inactive.

For the compound `O=S(=O)(O)C(F)(F)C(F)(F)C(F)(F)C(F)(F)C(F)(F)C(F)(F)C(F)(F)C(F)(F)F`, the half-maximal activity concentration (AC50) is 16.9 µM (active) [middle of 6 runs].

`O=S1OCC2C(CO1)C1(Cl)C(Cl)=C(Cl)C2(Cl)C1(Cl)Cl` (configuration not stated): the compound was classed as inactive.

For the compound `COP(=O)(OC)OC=C(Cl)Cl`, the half-maximal activity concentration (AC50) was 6.97 µM (active).

For the compound `Oc1cc(Cl)ccc1Oc1ccc(Cl)cc1Cl`, the concentration at half-maximal activity (AC50) was 11.6 µM (active) and 16.2 µM (active) and 6.67 µM (active); the compound was classed as inactive.

With `O=[N+]([O-])/N=C1\NCCN1Cc1ccc(Cl)nc1`, the result was inactive.

Take `CCOc1nc(NC)nc(NC(=O)NS(=O)(=O)c2ccccc2C(=O)OC)n1`: the call was inactive.

For the compound `CC1(C)C(C=C(Cl)Cl)C1C(=O)OC(C#N)c1ccc(F)c(Oc2ccccc2)c1` (configuration not stated), the compound was called inactive.

For the compound `CC(C)(C)C(O)C(Oc1ccc(Cl)cc1)n1cncn1` (configuration not stated), the compound was classed as inactive.

As for `O=C1c2ccccc2C(=O)N1SC(Cl)(Cl)Cl`, the compound was classed as inactive.

Turning to `CC1(c2ccc(Oc3ccccc3)cc2)OC(=O)N(Nc2ccccc2)C1=O` (configuration not stated), the result was inactive.
